{"source": "PubChem BioAssay AID2069", "about": "(Sanford-Burnham Center for Chemical Genomics, 2009)", "note": "Hit rate of the full screen: of about 1,200 compounds, about 210 (18%) were called active. No stated cut-off is given here; in the data, active means inhibition above about 30%; inactive means the rest. Only a sample is shown.", "data": [{"test": "HTRF signal interference by compounds, confirmation, artefact control for SUMOylation inhibitor project, biochemical, uHTS (AID 2069)", "settings": "HTRF interference counterscreen, fluorescence, at 35 µM, active compounds read high", "values": [{"smiles": "C/C(=N\\NC(=O)c1cc(O)cc(O)c1)c1ccc(NC(=O)Cc2ccccc2)cc1", "inhibition": "25.6% (inactive)"}, {"smiles": "COc1ccc2cc3c(N)nn(C(=O)Cc4ccc(Cl)cc4)c3nc2c1", "inhibition": "23.9% (inactive)"}, {"smiles": "Cc1[nH][nH]c(=O)c1C(c1c(C)[nH][nH]c1=O)c1cn(Cc2cccc3ccccc23)c2ccccc12", "inhibition": "-32.7% (inactive)"}, {"smiles": "O=C(/C=C/c1ccco1)NC(=S)Nc1cc(-c2nc3ccccc3s2)ccc1Cl", "inhibition": "3.15% (inactive)"}, {"smiles": "O=c1c(=Nc2ccccc2O)c(=O)c2ccccc12", "inhibition": "-6.7% (inactive)"}, {"smiles": "COc1ccc(/C=C/c2nnc(NC(=O)CSc3ccc(C)cc3)s2)cc1", "inhibition": "9.65% (inactive)"}, {"smiles": "Cc1cc(-c2csc(N)n2)c(C)n1Cc1ccco1", "inhibition": "-4.05% (inactive)"}, {"smiles": "COc1ccc(C(c2c(C)[nH]n(-c3ccccc3)c2=O)c2c(C)[nH]n(-c3ccccc3)c2=O)cc1OC", "inhibition": "13.3% (inactive)"}, {"smiles": "Cc1[nH]n(-c2ccccc2)c(=O)c1C(C[N+](=O)[O-])c1ccc(Br)cc1", "note": "(stereo unspecified)", "inhibition": "-5.3% (inactive)"}, {"smiles": "COc1ccccc1NC(=O)Cn1nc(C)n2cccc2c1=O", "inhibition": "-4.55% (inactive)"}, {"smiles": "Cc1ccc(C2C(C#N)=C(N)N(c3cccnc3)C3=C2C(=O)CCC3)s1", "note": "(stereo unspecified)", "inhibition": "10.7% (inactive)"}, {"smiles": "Cc1ccccc1NC(=O)Cn1c(O)c(N=NC(=O)c2ccccc2O)c2ccccc21", "inhibition": "11.2% (inactive)"}, {"smiles": "COc1ccc(CN2C(=O)Cc3c2nc(N)c2c(N)nc(N4CCOCC4)c(C#N)c32)cc1", "inhibition": "42.5% (active)"}, {"smiles": "Cc1c(Br)c(O)c(Br)c2sc(=O)oc12", "inhibition": "-25.6% (inactive)"}, {"smiles": "CCOc1cc2c(C#N)c(N3CCNCC3)nc(N)c2c(N)n1", "inhibition": "47.2% (active)"}, {"smiles": "O=C(CNc1cccc2ccccc12)N/N=C/c1ccccn1", "inhibition": "17.4% (inactive)"}, {"smiles": "COc1cc2c(ccc3cc(OC)c(OC)c(O)c32)cc1O", "inhibition": "24.2% (inactive)"}, {"smiles": "Cc1ccc(-n2c(-c3cc(-c4ccco4)[nH]n3)n[nH]c2=S)c(Br)c1", "inhibition": "16.4% (inactive)"}, {"smiles": "CC1CCN(Cc2cc(=O)oc3cc(O)c(Cl)cc23)CC1", "inhibition": "50.5% (active)"}, {"smiles": "Cc1ccc(C)c(S(=O)(=O)C(C#N)c2nc3ccccc3nc2N2CCCC2)c1", "note": "(stereo unspecified)", "inhibition": "1.8% (inactive)"}, {"smiles": "C=CCc1cccc(/C=N/NC(=O)CNc2cccc3ccccc23)c1O", "inhibition": "4.7% (inactive)"}, {"smiles": "Cn1c(=O)cc(C(=O)N/N=C/c2ccc(Cl)cc2)[nH]c1=O", "inhibition": "-5.8% (inactive)"}, {"smiles": "Cc1ccc(/C=C2/SC(=S)N(c3ccc(S(=O)(=O)Nc4nccs4)cc3)C2=O)cc1", "inhibition": "-9.3% (inactive)"}, {"smiles": "COc1ccc(-c2nc3ccc([N+](=O)[O-])cc3[nH]2)cc1", "inhibition": "23.2% (inactive)"}, {"smiles": "COCCNC(=O)c1c(N)n(CCC2=CCCCC2)c2nc3ccccc3nc12", "inhibition": "25.1% (inactive)"}, {"smiles": "COc1ccc(CCN2Cc3c(cccc3[N+](=O)[O-])C2=O)cc1OC", "inhibition": "-1.3% (inactive)"}]}]}
